Screens from PubChem.
Shown are actives, neighbours in structure and some others; about 3.8% of the full set was active somewhere.
Bfl-1 A1 inh – caspase 3/7 activation in MEF A1-2A-BIM cells, primary screen, A1 inhibitor project, cell-based, luminescence, HTS; caspase activation, % (no concentration beside the values); Caspase-Glo 3/7 luminescence, 3 h; percent of clofoctol response, vehicle zero; actives 0.066% (n = 330,000);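 active = over half of replicate activation scores above 10%, or exactly half above 10 with the replicate mean above 10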
Mdm2 MdmX PPI – inhibitors of human Mdm2-MdmX association, primary screen, cell-based, luminescence, split luciferase, SaOS-2, uHTS; Protein Mdm4 (Homo sapiens) + E3 ubiquitin-protein ligase Mdm2 (Homo sapiens), …; SaOS-2 split-luciferase Mdm2/MdmX complementation; inhibition, % at 8 µM; actives 3% (n = 330,000); AID 485346, 2010;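 active = inhibition of at least 50% at 8 µM in the primary screen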
Beta cell apopt – inhibitors of cytokine-induced beta cell apoptosis, primary screen, luminescence; actives 0.8% (n = 300,000); INS-1E cytokine-induced death, ATP luminescence, 48 h; percent of positive-control rescue, neutral wells zero; protection from apoptosis, % (test concentration not listed); AID 435005, 2010;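 active = Every replicate reaches about 75%, or at least half do and their mean reaches it too, limit read from the data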;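 also: higher means more ATP so stronger rescue from cytokine killing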
Jurkat NFkB inh – inhibitors of induced NF-kB luciferase reporter, primary screen, TCR NF-kB activation inhibitor project, cell-based, luminescence, uHTS | Jurkat, PMA/ionomycin-induced NF-kB luciferase reporter | inhibition, % at 4 µM | actives 0.53% (n = 330,000) | AID 435003, 2010; in the data active = inhibition above about 50%
697 NFkB inh – inhibitors of PMA/ionomycin-induced NF-kB reporter, 697 cells, primary screen, B-cell NF-kB inhibitor project, cell-based, luminescence, uHTS. 697 B-cell NF-kB luciferase reporter, 16 h. inhibition, % at 4 µM. actives 0.33% (n = 330,000). AID 435022, 2010; in the data active = inhibition above about 35%
NTR1 ag – agonists of human NTR1, primary screen, imaging, U2OS cells, beta-arrestin-GFP, high content | Neurotensin receptor type 1 (Homo sapiens), P30989 | NTR1-U2OS beta-arrestin-GFP spot imaging, agonist mode | activation, % at 20 µM | actives 0.17% (n = 330,000);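 active = activation at or above 40% of the spot to cytoplasm intensity ratio, with at least 20 cells analyzed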
Mdm2-MdmX conf – Mdm2-MdmX complex disruptors, retested hits, confirmation, luminescence, single concentration; inhibition, % at 8 µM; actives 55% (n = 10,000); AID 489028, 2010; Mdm2-MdmX binding, luminescent assay; shares compounds with Mdm2 MdmX PPI; in the data active = inhibition above about 40%
Full FLuc ctr – full-length luciferase signal inhibition, confirmation, counter-screen for Mdm2/MdmX interaction inhibitor project, cell-based, single concentration, SaOS-2 | shares compounds with Mdm2 MdmX PPI | SaOS-2 full-length luciferase counterscreen, luminescence | inhibition, % at 8 µM | actives 77% (n = 6,200) | AID 504607, 2011;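 active = mean inhibition at 8 µM reaching about 37%, which flags the compound as non-specific, limit read from the data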;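 also: p53-null SaOS-2 cells with luciferase driven by a doxycycline-inducible promoter; compound on cells about two nights before reading with doxycycline added after day one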
Numbers stand for hits; n = inactive; x = not tested or not shown.

SMILES	Bfl-1 A1 inh	Mdm2 MdmX PPI	Beta cell apopt	Jurkat NFkB inh	697 NFkB inh	NTR1 ag	Mdm2-MdmX conf	Full FLuc ctr
COc1ccc(C2=NOC(C(=O)NCc3cccs3)C2)cc1 (centres undefined)	n	n	n	n	n	n	x	x
CCn1c(=S)sc2c(=O)n(CC(=O)Nc3ccccc3C(F)(F)F)c(C)nc21	n	53	n	n	n	n	n	x
COc1cc(-c2cc(C(=O)N(C)Cc3ccccc3)c3ccccc3n2)cc(OC)c1OC	n	62	n	n	n	n	46	76
CCOC(=O)c1cnc2c(C)cc(C)cc2c1NCCCN1CCOCC1	n	n	n	n	n	n	x	x
CCOC(=O)c1ccc(N2C(=O)C(C)=C(C)C2=O)cc1	n	62.4	n	n	n	n	n	x
CC(=O)c1c(C)[nH]c(C(=O)OCc2nnc(-c3ccc([N+](=O)[O-])cc3)o2)c1C	n	53	n	n	n	n	n	x
O=C(CCNS(=O)(=O)c1ccccc1)N1CCN(C(c2ccccc2)c2ccccc2)CC1	n	n	n	n	n	n	x	x
CS(=O)(=O)c1ccc(C(=O)OCc2nnc(-c3ccc(Cl)cc3)o2)cc1[N+](=O)[O-]	n	96	n	n	n	41	60	n
Cc1cc2ccccn2c1C(=O)c1ccc(Cl)c([N+](=O)[O-])c1	n	n	n	n	n	n	x	x
Nc1nonc1-n1nnc(C(=O)N/N=C/c2ccc(OCc3ccccc3)cc2)c1COc1ccc(F)cc1	n	61	n	n	n	n	40	105
O=C(COC(=O)c1ccc(Cl)c([N+](=O)[O-])c1)NC1CCCC1	n	n	n	n	n	n	x	x
O=c1[nH]c(/C=C/c2ccc(OC(F)F)cc2)nc2c1cnn2-c1ccccc1	n	66.4	n	n	n	n	n	x
O=C(NC1CCS(=O)(=O)C1)c1cccc(Cl)c1 (centres undefined)	n	n	n	n	n	n	x	x
Cc1nn(CC(=O)Nc2ccc3c(c2)oc2ccccc23)c(=O)c2ccccc12	n	77	n	n	n	n	n	x
Cc1cc(OCCCC(=O)Nc2cccc(-n3cnnn3)c2)ccc1Cl	n	n	n	n	n	n	x	x
COc1ccccc1/C=C/C(=O)OCC(=O)NCc1ccco1	n	n	n	n	n	n	x	x
CCn1c(=S)sc2c(=O)n(CC(=O)Nc3ccccc3)c(C)nc21	n	n	n	n	n	n	x	x
CC(C)(C)OC(=O)NC(Cc1ccccc1)C(=O)N1CCCC1C(=O)O (centres undefined)	n	n	n	n	n	n	x	x
CCOc1ccc(/C=C/C(=O)c2ccccc2)cc1OC	n	n	n	n	n	n	x	x
COC(=O)N/N=C/c1ccc([N+](=O)[O-])s1	n	n	n	n	n	n	x	x
O=C(Nc1nc(-c2ccccn2)cs1)c1ccc(S(=O)(=O)N2CCCCC2)cc1	n	88	83	n	n	n	90	n
Cc1ccc2nc(NC(=O)c3ccccn3)sc2c1	n	100.2	79.0	n	n	n	90.3	56.0
CC(C)Cc1nnc(NC(=O)CCC(=O)NC2CCCCCC2)s1	n	n	n	n	n	n	x	x
C=CCNC(=S)NNC(=O)C(CCCC)CC(C)O (centres undefined)	n	n	n	n	n	n	x	x
CC(=O)Nc1nnc(SCC(=O)Nc2ccc(N3CCOCC3)c(Cl)c2)s1	n	59.1	n	n	n	n	n	x
SMILES	Bfl-1 A1 inh	Mdm2 MdmX PPI	Beta cell apopt	Jurkat NFkB inh	697 NFkB inh	NTR1 ag	Mdm2-MdmX conf	Full FLuc ctr
S=C1SCN(Cc2cccnc2)CN1Cc1cccnc1	n	78.6	x	n	n	n	77.0	55.6
COc1ccc(/C=N/n2cnc3c([nH]c4ccc(Br)cc43)c2=O)cc1CN1CCOCC1	n	57.3	n	n	n	n	n	x
N=c1c(C(=O)NCC2CCCO2)cc2c(=O)n3ccccc3nc2n1Cc1ccccc1Cl (centres undefined)	n	64	n	n	n	n	n	x
Cc1nc2c(sc(=S)n2Cc2ccco2)c(=O)n1CC(=O)Nc1ccc(F)cc1	n	52	n	n	n	n	n	x
CCOC(=O)c1ccc(N=c2sc(C(=O)OC)cc(=O)n2Cc2ccco2)cc1	n	55	n	n	n	n	n	x
O=S(=O)(NCc1ccccc1)c1ccc(-c2cnc(C3CC3)o2)cc1	n	n	n	n	n	n	x	x
COc1cccc(CC(=O)N2CCN(S(=O)(=O)c3ccc(Br)cc3)CC2)c1	n	n	n	n	n	n	x	x
Cc1ccsc1C(=O)OCC(=O)N1CC(C)CC(C)C1 (centres undefined)	n	n	n	n	n	n	x	x
COc1ccc2cc3cc(C(=O)N4CCN(C5CCCCC5)CC4)oc3nc2c1	n	n	n	n	n	n	x	x
COc1cc2nc(SCc3c(C)noc3C)n(CCC3=CCCCC3)c(=O)c2cc1OC	n	87	x	n	n	n	52	50
Cc1ccc2cccc(NC(=O)c3ccc(Br)o3)c2n1	n	61	n	n	n	n	63	55
COc1ccc(C2CC(=O)N(C)c3ccccc3S2)cc1OC (centres undefined)	n	53.4	n	n	n	n	n	x
O=C(N/N=C/c1cc([N+](=O)[O-])ccc1O)Nc1ccccc1	n	n	n	n	n	n	x	x
O=c1[nH]c(=O)n(Cc2ccccc2)c2c1C(C(F)(F)F)(C(F)(F)F)N=C(c1ccco1)N2	n	n	n	n	n	n	x	x
CCCCOC(=O)Nc1nc2ccc(OC)cc2s1	n	n	n	n	n	n	x	x
O=C1/C(=C\c2cccc(O)c2O)SC(=S)N1Cc1ccccc1	n	72	n	n	n	n	57	n
Cn1ccsc1=NC(=O)c1ccc(S(C)(=O)=O)c([N+](=O)[O-])c1	n	51	n	n	n	n	n	x
O=[N+]([O-])c1cc([N+](=O)[O-])c(Oc2cncc(Cl)c2)cc1NC1CCCCCCC1	n	74	n	n	n	n	n	83
O=C(Nc1c(F)cccc1F)c1cnc(N2CCN(c3ccccn3)CC2)c2ccccc12	n	57	n	n	n	n	n	x
CSCSC1=C(C#N)C(c2ccc(Cl)cc2)C(C(C)=O)=C(C)N1 (centres undefined)	n	n	n	n	n	n	x	x
